The results in this text go back to PubChem BioAssay AID651640 (Broad Institute, 2012).

Values joined by “and” are separate entries in the source; they are usually repeats but may differ in a detail not shown here. Equal entries are not always repeated. The campaign covered roughly 350,000 compounds. About 6,000 (1.7%) were called active. Roughly 5% stayed inconclusive and do not appear here. Cut-off read from the data, not from the text of the source: active = CPE inhibition above about 20% (passing the limit was not always enough); inconclusive = no clear call, values can overlap the other calls; tested in BHK-21 cells. Many of the other results were omitted from the sample, so actives are more common in it than they were. Where a structure was tested more than once in an assay, its records may differ in their call.

The assay is described as follows: inhibitors of DENV2 cytopathic effect, primary screen, cell-based, plate reader, single concentration (AID 651640).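 Note: 0% = median of neutral control wells and 100% = median of positive control wells.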 Particulars: DENV2-infected cells, cytopathic effect rescue, at 9.99 µM, stronger effect = higher value.
For `C[C@@H]1CN([C@@H](C)CO)C(=O)c2cccc(NC(=O)C3CCOCC3)c2O[C@H]1CN(C)C(=O)NC1CCCCC1`, the CPE inhibition is -1.68% (inactive).

With `O=C(C[C@H]1CC[C@H]2[C@@H](COC[C@@H](O)CN2Cc2nccs2)O1)NCc1ccccc1Cl`, the CPE inhibition is -3.47% (inactive).

For `CO[C@@H]1CN(C)C(=O)c2cc(NS(=O)(=O)c3ccc(Cl)cc3)ccc2OC[C@H](C)NC[C@@H]1C`, the CPE inhibition is -4.08% (inactive).

For the molecule `COCC(=O)N1CCCCN2[C@H](CO)[C@H](c3ccc(-c4ccc(OC)cc4)cc3)[C@H]2C1`, the CPE inhibition is -1.33% (inactive).

As for `COc1ccccc1C(=O)Nc1ccc2c(c1)OC[C@@H](C)NC[C@H](C)[C@@H](OC)CN(C)C2=O`, the CPE inhibition was -3.53% (inactive).

For the molecule `C[C@H](CO)N1C[C@H](C)[C@@H](CN(C)Cc2ccc(C(F)(F)F)cc2)OCCCC[C@H](C)Oc2ccc(NC(=O)C3CCCCC3)cc2C1=O`, the CPE inhibition was -1.83% (inactive).

On to `CN1OC[C@@H]2CN(C(=O)c3ccc(-c4ccccc4)cc3)[C@H](c3ccc(-c4cccc(F)c4)cc3)C[C@@H]21`, for which the CPE inhibition was -4.1% (inactive).

Regarding `C[C@@H]1CN([C@@H](C)CO)C(=O)c2cc(NC(=O)NC3CCCCC3)ccc2O[C@@H](C)CCCCO[C@H]1CN(C)Cc1ccccc1`, the CPE inhibition was 1.48% (inactive).

On to `CC(C)(C)OC(=O)C[C@@H]1C/C=C\C[C@@H](CC(=O)N[C@H](CO)Cc2ccccc2)C(=O)NCCOC1=O`, for which the CPE inhibition is -7.88% (inactive).

Turning to `CCCNC(=O)Nc1ccc2c(c1)C(=O)N(C)[C@H]1CC[C@H](CC(=O)NCC3CCCCC3)O[C@@H]1CO2`, the CPE inhibition was 7.7% (inactive).

Consider `COc1ccc(OC)c(NC(=O)N[C@H](Cc2ccccc2)C(=O)NN)c1`, for which the CPE inhibition was -9.79% (inactive).

Regarding `CC(C)c1cn(CC[C@@H]2CC[C@@H](NC(=O)C3CCC3)[C@@H](CO)O2)nn1`, the CPE inhibition is -3.48% (inactive).

As for `CCCC(=O)Nc1ccc2c(c1)C(=O)N(C)[C@H]1CC[C@@H](CC(=O)NCc3ccccc3)O[C@@H]1CO2`, the CPE inhibition is -7.15% (inactive).

With `C[C@@H]1CN([C@H](C)CO)C(=O)c2cccc(NC(=O)CCCCCC(=O)Nc3ccccc3N)c2O[C@H]1CN(C)Cc1ccc(Oc2ccccc2)cc1`, the CPE inhibition is -13.3% (inactive).

Consider `CN(C)C(=O)c1ccc(-c2ccc(C3[C@H]4CNC[C@@H]3N4C(=O)Nc3cc(F)ccc3F)cc2)cc1` (stereo partly specified), for which the CPE inhibition is 1.83% (inactive).

Turning to `COc1ccc(CN(C)C[C@@H]2Oc3ccc(NC(=O)Nc4cccc5ccccc45)cc3C(=O)N([C@H](C)CO)C[C@H]2C)cc1`, the CPE inhibition was 1.24% (inactive).

For the molecule `Cc1cccc(-c2ccc([C@@H]3[C@@H](CO)N4CCCCN(S(=O)(=O)c5cccs5)C[C@H]34)cc2)c1`, the CPE inhibition was 32.7% (active).

In the case of `CCNC(=O)[C@@H]1[C@@H](CO)[C@@H]2Cn3c(ccc(C4=CCCCC4)c3=O)[C@@H]2N1Cc1ccccc1F`, the CPE inhibition was 2.99% (inactive).

With `CO[C@H]1CN(C)C(=O)c2cc(NC(=O)c3cnccn3)ccc2OC[C@@H](C)N(CC2CC2)C[C@@H]1C`, the CPE inhibition is 26.7% (active).

Turning to `C[C@@H]1CCCCO[C@@H](CN(C)S(=O)(=O)c2cn(C)cn2)[C@@H](C)CN([C@@H](C)CO)C(=O)c2cc(NC(=O)NC3CCCCC3)ccc2O1`, the CPE inhibition is 7.41% (inactive).

As to `Cn1cnc(S(=O)(=O)N2C[C@@H]3N[C@H](C2)C3c2ccc(/C=C/c3ccccc3)cc2)c1` (stereo partly specified), the CPE inhibition was 1.24% (inactive) and -2.99% (inactive).

On to `Cc1ccc(S(=O)(=O)Nc2ccc3c(c2)C(=O)N([C@H](C)CO)C[C@@H](C)[C@H](CN(C)S(=O)(=O)c2ccc(C)cc2)OCCCC[C@@H](C)O3)cc1`, for which the CPE inhibition was 1.84% (inactive).

Take `CO[C@H]1CN(C)C(=O)c2cc(NC(=O)c3ccccc3)ccc2OC[C@H](C)NC[C@H]1C`: the CPE inhibition was -12.8% (inactive).

As to `C[C@@H](NC(=O)C[C@@H]1C=C[C@@H](NC(=O)CN2CCOCC2)[C@H](CO)O1)c1ccccc1`, the CPE inhibition is -6.9% (inactive).

For `COc1ccc(-c2ccccc2[C@H]2[C@@H](C#N)N(C(=O)C3CCC3)[C@@H]2CO)cc1`, the CPE inhibition was 3.73% (inactive).

As to `COc1ccc(OC)c(Cc2nnc(CCC(=O)NC3CCCC3)o2)c1`, the CPE inhibition is -7.33% (inactive).

On to `CC(C)NC(=O)N(C)C[C@H]1Oc2c(NC(=O)C3CCCCC3)cccc2C(=O)N([C@@H](C)CO)C[C@H]1C`, for which the CPE inhibition was -3.61% (inactive).

On to `Cc1ccccc1CN(C)C[C@H]1OCc2cn(nn2)CCCC(=O)N([C@@H](C)CO)C[C@H]1C`, for which the CPE inhibition was -8.88% (inactive).

Consider `O=C1CN(S(=O)(=O)c2ccccc2)C[C@H]2[C@H](c3ccc(C4=CCCC4)cc3)[C@@H](CO)N12`, for which the CPE inhibition was -1.48% (inactive).

On to `COc1ccc(NC(=O)N(C)C[C@H]2Oc3c(NC(=O)Nc4cccc5ccccc45)cccc3C(=O)N([C@@H](C)CO)C[C@H]2C)cc1`, for which the CPE inhibition was 18.2% (inactive).

In the case of `COc1ccc(CC(=O)Nc2nc(-c3ccc(F)c(F)c3)cs2)cc1OC`, the CPE inhibition was -4.33% (inactive).

Take `COc1ccc2c3c(n(C)c2c1)[C@@H](CO)N(C(C)=O)CC31CCN(C(=O)C2CC2)CC1`: the CPE inhibition is -6.89% (inactive).

For the molecule `COCc1cn(CC[C@H]2CC[C@@H](NC(=O)Nc3ccc(OC)cc3)[C@@H](CO)O2)nn1`, the CPE inhibition is 0.762% (inactive).

Turning to `CCC(CO)Oc1cc(NC(=O)c2cccc3ccccc23)c2ncn(C(C)C)c2c1` (stereo unspecified), the CPE inhibition was -11.1% (inactive).

Regarding `C[C@@H]1CCCCO[C@@H](CN(C)C(=O)CCCN(C)C)[C@@H](C)CN([C@H](C)CO)C(=O)c2cc(NC(=O)Nc3ccc(F)cc3)ccc2O1`, the CPE inhibition is 26.3% (active).

With `CO[C@H]1CN(C)C(=O)c2ccc(NC(=O)c3nc4ccccc4s3)cc2OC[C@@H](C)N(Cc2cncnc2)C[C@H]1C`, the CPE inhibition is -2.74% (inactive).

On to `COc1ccc(C#Cc2ccc([C@@H]3[C@@H](CO)N4CCCCN(C(=O)c5ccncc5)C[C@@H]34)cc2)cc1`, for which the CPE inhibition is 50.9% (active).

With `CCC(=O)N1CC2(C1)[C@H](c1ccccc1)[C@@H](CO)N2C(=O)c1ccccc1`, the CPE inhibition is -0.875% (inactive).

Turning to `COc1cccc(S(=O)(=O)N[C@H]2C=C[C@@H](CC(=O)NCc3ccccc3)O[C@@H]2CO)c1`, the CPE inhibition is -4.65% (inactive).

`Cc1noc(C)c1NC(=O)Nc1ccc2c(c1)C(=O)N([C@H](C)CO)C[C@@H](C)[C@@H](CN(C)Cc1ccncc1)OCCCC[C@H](C)O2`: the CPE inhibition was 1.93% (inactive).

Turning to `C[C@@H]1CCCCO[C@@H](CN(C)C(=O)C2CCCCC2)[C@H](C)CN([C@H](C)CO)C(=O)c2cc(NC(=O)Cc3ccccc3)ccc2O1`, the CPE inhibition was -2.34% (inactive).

For the molecule `O=C(C[C@H]1CC[C@@H](NC(=O)CC2CC2)[C@@H](CO)O1)NCc1ccccc1`, the CPE inhibition was 3.95% (inactive).

As to `COCC#Cc1cnc2c(c1)C(=O)N([C@@H](C)CO)C[C@@H](C)[C@@H](CN(C)C(=O)Nc1ccccc1OC)O2`, the CPE inhibition is 8.53% (inactive).

In the case of `Cc1ccccc1S(=O)(=O)N1[C@H](C#N)[C@H](c2ccccc2)[C@H]1CO`, the CPE inhibition is 9.21% (inactive).

`Cn1cnc(S(=O)(=O)N2C[C@H](O)COC[C@@H]3O[C@H](CC(=O)NCc4cccc(F)c4)CC[C@H]32)c1`: the CPE inhibition is -0.815% (inactive).

For `Cc1cccc(-c2ccc(C3[C@H]4CNC[C@@H]3N4S(=O)(=O)c3ccccc3F)cc2)c1` (stereo partly specified), the CPE inhibition is -1.96% (inactive) and 22.1% (active).

For the molecule `CNC(=O)C[C@H]1CC[C@H]2[C@@H](COc3ccc(NS(=O)(=O)c4ccc(F)cc4)cc3C(=O)N2C)O1`, the CPE inhibition is -4.93% (inactive).

On to `Cc1ccc(-c2ccc(CN3C(C(C)C)C(=O)N(Cc4cn(CCC5OCCO5)nn4)CCS3(=O)=O)cc2)cc1` (stereo unspecified), for which the CPE inhibition is 6.07% (inactive).

As to `Cc1noc(C)c1NC(=O)Nc1ccc2c(c1)C(=O)N([C@@H](C)CO)C[C@H](C)[C@H](CN(C)Cc1ccc(-c3ccccc3)cc1)O2`, the CPE inhibition was -1.16% (inactive).

For the molecule `COc1ccc(S(=O)(=O)N(C)C[C@@H]2Oc3ccc(NC(=O)Nc4c(C)noc4C)cc3C(=O)N([C@H](C)CO)C[C@@H]2C)cc1`, the CPE inhibition was -4.21% (inactive) and 6.91% (inactive).

Consider `COc1ccc(-c2cnc3c(c2)C(=O)N([C@H](C)CO)C[C@@H](C)[C@H](CN(C)C(=O)Cc2ccncc2)O3)cc1`, for which the CPE inhibition was -3.69% (inactive).

Consider `Fc1ccc(-c2csc(-c3ccc(C4SCCS4)cc3)n2)cc1F`, for which the CPE inhibition is 38.4% (active).

Regarding `CNC[C@@H]1Oc2c(NC(=O)Nc3ccc(F)cc3)cccc2C(=O)N([C@@H](C)CO)C[C@@H]1C`, the CPE inhibition was 0.246% (inactive).

Turning to `CO[C@@H]1CN(C)C(=O)c2cc(NC(=O)Nc3cc(F)ccc3F)ccc2OC[C@H](C)N(C)C[C@@H]1C`, the CPE inhibition is -0.0135% (inactive).

As for `COc1ccc(NC(=O)N(C)C[C@H]2OCCCC[C@@H](C)Oc3ccc(NC(=O)NC4CCCCC4)cc3C(=O)N([C@H](C)CO)C[C@H]2C)cc1`, the CPE inhibition was 9.97% (inactive).

Turning to `C[C@@H]1CN([C@H](C)CO)C(=O)c2cccc(NC(=O)Nc3ccccc3)c2O[C@@H]1CN(C)C(=O)NC1CCCCC1`, the CPE inhibition was -11% (inactive).

For `Cc1nnc(SCC(=O)N2CCOCC2)[nH]c1=O`, the CPE inhibition is 58.6% (active).

As to `CO[C@H]1CN(C)C(=O)c2ccc(NS(=O)(=O)c3ccccc3)cc2OC[C@@H](C)N(Cc2nccs2)C[C@@H]1C`, the CPE inhibition was -6.98% (inactive).

Take `CCNc1ccc(C(=O)OCC(=O)N2c3ccccc3NC(=O)C2(C)C)cc1[N+](=O)[O-]`: the CPE inhibition is -0.27% (inactive).

Turning to `Cc1ccc(-n2c(SCC(=O)N3CCC(C(=O)O)CC3)nc3ccccc3c2=O)cc1C`, the CPE inhibition was 31.6% (active).

As for `CCCc1cc(=O)oc2cc(OCC(=O)Nc3ccc(CN4CCOCC4)cc3)c(Cl)cc12`, the CPE inhibition was 2.98% (inactive).

Take `C[C@H]1CN([C@@H](C)CO)S(=O)(=O)c2ccc(C#Cc3ccccc3)cc2O[C@@H]1CN(C)C(=O)C1CC1`: the CPE inhibition was 19.8% (inactive).

Consider `COCC(=O)N1[C@H](CNC(=O)c2ccccn2)[C@H](c2ccccc2)[C@@H]1CO`, for which the CPE inhibition was 35.1% (active).

Regarding `Cc1cc([N+](=O)[O-])nn1Cc1ccc(F)cc1`, the CPE inhibition is -2.03% (inactive).

Take `O=C(C[C@H]1C[C@H]2c3cc(NC(=O)Nc4ccccc4)ccc3O[C@H]2[C@H](CO)O1)NC1CCCC1`: the CPE inhibition was 16.7% (inactive).

Consider `COc1cccc(S(=O)(=O)N[C@H]2C=C[C@H](CC(=O)NCc3ccc(Cl)cc3)O[C@@H]2CO)c1`, for which the CPE inhibition is 23.8% (active).
